Compound activity from PubChem.
KCNH2 3.1 block: KCNH2 3.1 (human) potassium channel inhibition | U2OS KCNH2 3.1, thallium flux FluxOr; hits give low values | actives 0.95% (n = 340,000) | activity change, % (tested at about 1.8 µM);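 active = maximum activity change below -70%; inconclusive = maximum activity change from -70% to -50%; inactive = maximum activity change above -50%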;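 note: thallium influx rate constant from kinetic fluorescence after stimulation buffer; % is set by controls: 0 for no effect and ±100 for the full control effect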
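Channel expression came from 3.1 mutant virus (1.77 x 10^8 /mL) applied to suspended U2OS cells for 4 h. Flux was tracked with FluxOr dye plus Red40 quencher, and kinetic rate constants normalized to controls.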
GLS inh: glutaminase GLS (human) inhibition; O94925; GLS enzymatic activity, qHTS titration; Potency, µM (doses to about 45.5 µM), inactives show top-dose activity change, negative = inhibition, actives largely listed as inhibitors; actives 0.21% (n = 410,000); AID 624170; note: potency is the fitted concentration of half-maximal effect; % is set by controls: 0 for no effect and ±100 for the full control effect
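Compounds were pin-transferred onto hKGA, after which L-glutamine (1 mM solution) and a detection mix of glutamate oxidase, HRP and Amplex Red were added. Initial and 30 min RT fluorescence reads were collected.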
GLP1R cytotox: cytotoxic in the GLP-1 receptor inverse agonist counter-screen | HEK293 cAMP-luciferase reporter cells, luminescence, 24 h | Potency, µM (highest dose often 38.3 µM), without a hit: at the top dose activity change, negative = inhibition, hits mostly inhibitors | actives 0.13% (n = 410,000) | AID 624418;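 note: loss of luciferase light is scored as toxicity; potency is the fitted concentration of half-maximal effect; % is set by controls: 0 for no effect and ±100 for the full control effect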
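1536-well qHTS counterscreen of the MLSMR; 200 cells/uL, 12 h pre-incubation, 23 nL cpd, 24 h at 37 deg C 5% CO2, luciferase detection reagent, 12 min RT, luminescence. Inhibition = undesired.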
hERG WT inh: KCNH2 (human, wildtype) channel inhibition; actives 0.37% (n = 340,000); activity change, % at 1.84 µM; U2OS, BacMam KCNH2, thallium flux FluxOr; hits give low values;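 active = maximum activity change below -70%; inconclusive = maximum activity change between -70% and -50%; inactive = maximum activity change above -50%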; note: % is set by controls: 0 for no effect and ±100 for the full control effect
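U2OS cells were transduced with wild-type KCNH2 virus (2.03 x 10^8 / mL) for 4 h at room temperature, then cultured overnight at 37 C. Thallium flux was read with FluxOr dye. Rate constants were normalized to DMSO controls.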
GLP-1R agonist: activates the human GLP-1 receptor | HEK293 GLP-1R CRE-luciferase, luminescence, 4-6 h; cells express a hypersensitive GLP-1R form | Potency, µM (top dose mostly 45.6 µM), inactives show top-dose activation, actives largely listed as activators | actives 0.007% (n = 380,000); note: potency is the fitted concentration of half-maximal effect; % of control where 0% means no effect
Target sequence (P43220 whole entry, looked up): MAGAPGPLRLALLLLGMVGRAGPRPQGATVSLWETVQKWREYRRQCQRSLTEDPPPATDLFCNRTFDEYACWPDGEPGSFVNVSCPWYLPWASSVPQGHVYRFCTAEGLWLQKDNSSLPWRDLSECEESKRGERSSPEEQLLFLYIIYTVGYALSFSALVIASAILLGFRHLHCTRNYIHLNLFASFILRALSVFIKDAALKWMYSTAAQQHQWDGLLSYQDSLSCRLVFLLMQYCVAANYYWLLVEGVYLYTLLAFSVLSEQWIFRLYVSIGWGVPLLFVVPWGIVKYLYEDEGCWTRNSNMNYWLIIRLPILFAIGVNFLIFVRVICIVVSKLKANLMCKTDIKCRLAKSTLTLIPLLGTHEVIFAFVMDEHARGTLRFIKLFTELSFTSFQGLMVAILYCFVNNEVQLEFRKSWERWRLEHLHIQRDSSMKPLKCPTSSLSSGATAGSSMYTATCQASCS
GLP-1R inv ag: inverse agonists of human GLP-1 receptor; P43220; HEK293 GLP-1R CRE-luciferase, luminescence, 24 h; GLP-1R form is constitutively active; Potency, µM (titrated, usually from 38.3 µM), for inactives: at the highest dose activity change, negative = inhibition, usual class: inhibitors; actives 1.6% (n = 410,000); AID 624417; note: potency is the fitted concentration of half-maximal effect; % is set by controls: 0 for no effect and ±100 for the full control effect; nearly all actives have a fitted effect of over 55% in size
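Constitutively active GLP-1R drives a cAMP-responsive luciferase in stably transfected HEK293 cells; test compounds are added after overnight (12 h) attachment and left 24 hr, and signal loss in luminescence marks inhibition.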
Starred values were filed as active, the others as inactive. An excerpt weighted towards active compounds, which were near 2.8% of everything screened. Unless noted, calls come from the whole dose curve; as a rule, active = well fitted curve in the direction sought with a large enough effect; inconclusive = small, poorly fitted or top-dose-only effect, or another doubt; inactive = no such curve, though single readings can be large; an effect the other way counts as inactive or inconclusive.

What do the screens show for `COc1ccc([C@@H]2Sc3cc(OC)ccc3N(CCN(C(C)C)C(C)C)C(=O)[C@H]2OC(C)=O)cc1`?
KCNH2 3.1 block: -100.1*; GLS inh: 13.7%; GLP1R cytotox: -28.0%; hERG WT inh: -90.2*; GLP-1R agonist: 10.4%; GLP-1R inv ag: 0.0%

What do the screens show for `O=C(O)c1c(Cl)c(Cl)c(Cl)c(Cl)c1-c1c2cc(I)c(=O)c(I)c-2oc2c(I)c(O)c(I)cc12`?
GLS inh: 14.1µM*; GLP-1R agonist: -0.4%

Results for O=C(Nc1ccccc1)N1CCCN(c2ccc(C(F)(F)F)cc2[N+](=O)[O-])CC1 ?
KCNH2 3.1 block: 7.1; GLS inh: 5.0%; GLP1R cytotox: -0.1%; hERG WT inh: 8.2; GLP-1R agonist: 3.4%; GLP-1R inv ag: 7.94µM*

Results for CCCC(=O)n1nc(-c2cccnc2)nc1NCc1ccccc1 ?
KCNH2 3.1 block: -125.3*; GLS inh: -13.1%; GLP1R cytotox: -3.7%; hERG WT inh: -2.1; GLP-1R agonist: 9.8%; GLP-1R inv ag: 7.6%

Results for CC(C)N(C(=O)Cn1cc(S(=O)(=O)Cc2ccc(C(F)(F)F)cc2)c2ccccc21)C(C)C ?
GLS inh: 7.6%; GLP1R cytotox: -12.1%; GLP-1R inv ag: -7.7%

Results for COc1ccc(NC(=O)c2cc(-c3ccco3)on2)c(OC)c1 ?
KCNH2 3.1 block: 15.7; GLS inh: -1.7%; GLP1R cytotox: 16.6%; hERG WT inh: -0.6; GLP-1R agonist: 2.8%; GLP-1R inv ag: 30.4%

What do the screens show for `CCOC(=O)C1CCCN(c2c(C(=O)c3ccccc3)cnc3ccc(F)cc23)C1` (centres undefined)?
GLS inh: -11.2%; GLP1R cytotox: 5.4%; GLP-1R inv ag: -16.4%

Results for COc1ccc(C2(N3CCN(c4cccc(C)c4C)CC3)C(=O)c3ccccc3C2=O)cc1 ?
GLS inh: -5.0%; GLP1R cytotox: 2.2%; GLP-1R inv ag: 4.3%

What do the screens show for `O=C(/C=C/c1ccc(F)cc1)Nc1nc2n(n1)C(c1ccc(Cl)cc1)C=C(c1ccccc1)N2` (centres undefined)?
GLS inh: inconclusive; GLP1R cytotox: 42.2%; GLP-1R inv ag: 10.8%

How did C[C@@H]1CN([C@@H](C)CO)C(=O)c2cc(NC(=O)C3CC3)ccc2O[C@@H]1CN(C)Cc1ccc(Cl)c(Cl)c1 do in these assays?
KCNH2 3.1 block: -11.0; GLS inh: -5.7%; GLP1R cytotox: -23.5%; hERG WT inh: 0.0; GLP-1R agonist: -1.3%; GLP-1R inv ag: 11.2µM*

How did O=C(Nc1cccc(O)c1)c1ccc(Br)c(S(=O)(=O)N2CCCCC2)c1 do in these assays?
KCNH2 3.1 block: -91.9*; GLS inh: -4.6%; GLP1R cytotox: 0.8%; hERG WT inh: -10.1; GLP-1R agonist: 6.0%; GLP-1R inv ag: 0.0%

How did O=C(CN1C(=O)COc2ccc(S(=O)(=O)N3CCCCC3)cc21)NCc1ccc(Cl)cc1 do in these assays?
KCNH2 3.1 block: 5.6; GLS inh: -0.7%; GLP1R cytotox: -13.8%; hERG WT inh: -3.3; GLP-1R agonist: -3.4%; GLP-1R inv ag: 10µM*

Results for CC(=O)N1CCN(c2ccc(NC(=O)c3ccc([N+](=O)[O-])cc3Cl)cc2)CC1 ?
KCNH2 3.1 block: 8.5; GLS inh: 7.7%; GLP1R cytotox: 2.0%; hERG WT inh: 2.6; GLP-1R agonist: 0.9%; GLP-1R inv ag: 32.9%

What do the screens show for `Cc1ccc(NC(=O)CN(C)C(=O)c2cc(-c3cccs3)nn2-c2ccccc2)cc1`?
KCNH2 3.1 block: -3.6; GLS inh: 1.7%; GLP1R cytotox: 5.5%; hERG WT inh: 4.9; GLP-1R agonist: 3.9%; GLP-1R inv ag: 7.94µM*

How did O=C1CCCC(O)=C1N=Nc1ccc2c(c1)OCO2 do in these assays?
KCNH2 3.1 block: 11.3; GLS inh: 15.7%; GLP1R cytotox: -12.4%; hERG WT inh: -0.2; GLP-1R agonist: 9.3%; GLP-1R inv ag: 12.8%

What do the screens show for `O=C(NNc1ccc([N+](=O)[O-])cc1)Nc1ccccc1`?
KCNH2 3.1 block: 3.4; GLS inh: 14.2%; GLP1R cytotox: -3.2%; hERG WT inh: -2.9; GLP-1R agonist: -2.0%; GLP-1R inv ag: -10.5%

What do the screens show for `CCC(=O)N1c2ccccc2CC1C(=O)NCCc1ccccc1Cl` (centres undefined)?
GLS inh: -0.8%; GLP1R cytotox: 0.1%; GLP-1R inv ag: 14.9%

What do the screens show for `O=C(c1ccccc1)N1N=C(c2ccc(F)cc2)CC1c1ccc(F)cc1` (centres undefined)?
KCNH2 3.1 block: -19.3; GLS inh: 14.3%; GLP1R cytotox: -3.0%; hERG WT inh: 16.6; GLP-1R agonist: 23.5%; GLP-1R inv ag: 10µM*

What do the screens show for `O=C(O)COc1ccccc1C1Nc2ccccc2-c2nnc(SCc3ccc(Cl)cc3)nc2O1` (centres undefined)?
GLS inh: 9.5%; GLP1R cytotox: 1.4%; GLP-1R inv ag: 2.4%

What do the screens show for `CCCOc1ccc(N2C(=O)CC(N(Cc3ccc(OC)cc3)C(=S)Nc3ccccc3)C2=O)cc1` (centres undefined)?
KCNH2 3.1 block: -44.8; GLS inh: -13.7%; GLP1R cytotox: 4.4%; hERG WT inh: -7.8; GLP-1R agonist: -3.3%; GLP-1R inv ag: inconclusive

How did O=C(NCC(c1ccco1)N1CCCC1)c1cc(S(=O)(=O)N2CCCCC2)ccc1Cl (centres undefined) do in these assays?
KCNH2 3.1 block: 16.6; GLS inh: 7.0%; GLP1R cytotox: -5.6%; hERG WT inh: -1.4; GLP-1R agonist: 8.9%; GLP-1R inv ag: inconclusive

Results for O=C(Nc1ccc(Nc2ccccc2)cc1)c1cc([N+](=O)[O-])ccc1Cl ?
KCNH2 3.1 block: -5.3; GLS inh: 17.3%; GLP1R cytotox: -17.4%; hERG WT inh: -6.6; GLP-1R agonist: -1.6%; GLP-1R inv ag: 3.16µM*

How did O=C(c1cnn2ccccc12)N1CCN(C2CCCCC2)CC1 do in these assays?
KCNH2 3.1 block: 7.0; GLS inh: 6.7%; GLP1R cytotox: -5.5%; hERG WT inh: 7.1; GLP-1R agonist: 13.0%; GLP-1R inv ag: 13.4%

How did COc1cccc(/C=C(/C(=O)OCC(=O)NC2CCCC(C)C2C)c2ccccc2)c1 (centres undefined) do in these assays?
KCNH2 3.1 block: 0.2; GLS inh: 10.7%; GLP1R cytotox: -6.4%; hERG WT inh: -1.7; GLP-1R agonist: 9.6%; GLP-1R inv ag: 10µM*

Results for Cc1ccc(Sc2ncccc2COC(=O)Nc2c(C)cccc2C)cc1 ?
KCNH2 3.1 block: -5.9; GLS inh: -3.4%; GLP1R cytotox: 9.1%; hERG WT inh: -7.7; GLP-1R agonist: -1.4%; GLP-1R inv ag: 7.94µM*

How did CC(Sc1ccc(Cl)cc1)C(=O)NCC(c1ccco1)N1CCCCC1 (centres undefined) do in these assays?
KCNH2 3.1 block: -29.8; GLS inh: 8.3%; GLP1R cytotox: -4.2%; hERG WT inh: 45.7; GLP-1R agonist: -4.8%; GLP-1R inv ag: 11.2µM*
